Measured values published in PubChem BioAssay AID1159580 (chemical genetic matrix, 2015).
“And” between values parts separate entries of the source, which are not always exact repeats. Equal entries are not always repeated. In all, about 5,500 compounds went through this assay and about 2,000 (36%) were called active. Roughly 18% stayed inconclusive and do not appear here. Rule as the data show it: active = normalized growth mostly below about 0.91 (no sharp cut-off); inconclusive = no clear call, values can overlap the other calls; inactive = mostly above about 0.92. Some of the results follow.

Experiment: chemical genetic growth profiling, strain panel (AID 1159580);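 also: tested at 20 µM; growth read once vehicle control cultures reached saturation at 30 °C; 1 = growth at the plate median or of vehicle wells; lower values mean less growth of the strain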
Settings: growth OD

Measured: normalized growth

CCC1(C)CC(=O)NC1=O (stereo unspecified)
inactive: S. cerevisiae deletion strains, locus YJR075W, strain HOC1, active compounds read low 1.01 | S. cerevisiae deletion strains, locus YKL009W, strain mrt4, active compounds read low 1.03 | S. cerevisiae deletion strains, locus YKL068W, active compounds read low 1.01 | S. cerevisiae deletion strains, locus YKL085W, strain MDH1 (second series), active compounds read low 1.01 | S. cerevisiae deletion strains, locus YKL085W, strain MDH1, active compounds read low 1.01 | S. cerevisiae deletion strains, locus YKL160W, strain elf1, active compounds read low 0.992 | S. cerevisiae deletion strains, locus YKL190W, strain CNB1, active compounds read low 1.02 | S. cerevisiae deletion strains, locus YKR001C, strain vps1, active compounds read low 1.01 | S. cerevisiae deletion strains, locus YKR026C, strain gcn3, active compounds read low 0.979 | S. cerevisiae deletion strains, locus YKR091W, strain srl3, active compounds read low 0.972 | S. cerevisiae deletion strains, locus YLL001W, strain dnm1, active compounds read low 0.967 | S. cerevisiae deletion strains, locus YLL026W, active compounds read low 0.98 | S. cerevisiae deletion strains, locus YLL041C, strain sdh2, active compounds read low 0.995 | S. cerevisiae deletion strains, locus YLR027C, strain aat2, active compounds read low 0.975 | S. cerevisiae deletion strains, locus YLR039C, strain RIC1, active compounds read low 1.03 | S. cerevisiae deletion strains, locus YLR058C, strain SHM2, active compounds read low 1.02 | S. cerevisiae deletion strains, locus YLR102C, strain apc9, active compounds read low 1.01 | S. cerevisiae deletion strains, locus YLR113W, strain HOG1, active compounds read low 0.966 | S. cerevisiae deletion strains, locus YLR221C, strain rsa3, active compounds read low 0.987 | S. cerevisiae deletion strains, locus YLR258W, strain gsy2, active compounds read low 0.968 | S. cerevisiae deletion strains, locus YLR262C, strain YPT6 (second series), active compounds read low 0.977 | S. cerevisiae deletion strains, locus YLR262C, strain YPT6, active compounds read low 1.04 | S. cerevisiae deletion strains, locus YLR268W, strain sec22, active compounds read low 1.02 | S. cerevisiae deletion strains, locus YLR320W, strain mms22, active compounds read low 0.978 | S. cerevisiae deletion strains, locus YLR330W, strain CHS5, active compounds read low 1.01 | S. cerevisiae deletion strains, locus YLR342W, strain FKS1 (second series), active compounds read low 1.02 | S. cerevisiae deletion strains, locus YLR342W, strain FKS1, active compounds read low 0.988 | S. cerevisiae deletion strains, locus YLR357W, strain rsc2, active compounds read low 0.965 | S. cerevisiae deletion strains, locus YLR370C, strain arc18, active compounds read low 0.981 | S. cerevisiae deletion strains, locus YLR371W, strain rom2, active compounds read low 1.02 | S. cerevisiae deletion strains, locus YLR384C, strain iki3, active compounds read low 0.969 | S. cerevisiae deletion strains, locus YLR418C, strain cdc73, active compounds read low 1.02 | S. cerevisiae deletion strains, locus YML016C, strain PPZ1, active compounds read low 1.01 | S. cerevisiae deletion strains, locus YML032C, strain rad52, active compounds read low 1.01 | S. cerevisiae deletion strains, locus YML120C, strain ndi1, active compounds read low 0.977 | S. cerevisiae deletion strains, locus YML124C, strain tub3, active compounds read low 1.02 | S. cerevisiae deletion strains, locus YMR058W, strain fet3, active compounds read low 0.969 | S. cerevisiae deletion strains, locus YMR078C, strain ctf18, active compounds read low 1.02 | S. cerevisiae deletion strains, locus YMR125W, strain sto1, active compounds read low 0.97 | S. cerevisiae deletion strains, locus YMR129W, active compounds read low 0.979 | S. cerevisiae deletion strains, locus YMR205C, strain PFK2, active compounds read low 0.992 | S. cerevisiae deletion strains, locus YMR223W, strain ubp8, active compounds read low 1.02 | S. cerevisiae deletion strains, locus YMR231W, strain pep5, active compounds read low 0.983 | S. cerevisiae deletion strains, locus YMR263W, strain SAP30, active compounds read low 1.01 | S. cerevisiae deletion strains, locus YMR307W, strain GAS1, active compounds read low 1.04 | S. cerevisiae deletion strains, locus YNL067W, strain RPL9B, active compounds read low 1.01 | S. cerevisiae deletion strains, locus YNL071W, strain lat1, active compounds read low 0.96 | S. cerevisiae deletion strains, locus YNL128W, strain TEP1, active compounds read low 1.04 | S. cerevisiae deletion strains, locus YNL153C, strain GIM3, active compounds read low 1.01 | S. cerevisiae deletion strains, locus YNL175C, strain NOP13, active compounds read low 0.993 | S. cerevisiae deletion strains, locus YNL183C, strain NPR1, active compounds read low 0.906 | S. cerevisiae deletion strains, locus YNL197C, strain WHI3, active compounds read low 0.999 | S. cerevisiae deletion strains, locus YNL209W, strain ssb2, active compounds read low 0.969 | S. cerevisiae deletion strains, locus YNL224C, strain SQS1, active compounds read low 0.975 | S. cerevisiae deletion strains, locus YNL233W, strain BNI4, active compounds read low 1 | S. cerevisiae deletion strains, locus YNL248C, strain rpa49, active compounds read low 0.993 | S. cerevisiae deletion strains, locus YNL250W, strain rad50, active compounds read low 1.01 | S. cerevisiae deletion strains, locus YNL271C, strain bni1, active compounds read low 1.03 | S. cerevisiae deletion strains, locus YNL298W, strain CLA4, active compounds read low 1.02 | S. cerevisiae deletion strains, locus YNL307C, strain MCK1, active compounds read low 1.02 | S. cerevisiae deletion strains, locus YNL322C, strain KRE1 (second series), active compounds read low 0.982 | S. cerevisiae deletion strains, locus YNL322C, strain KRE1, active compounds read low 1.01 and 1.02 | S. cerevisiae deletion strains, locus YNR049C, strain mso1, active compounds read low 0.969 | S. cerevisiae deletion strains, locus YNR052C, strain pop2, active compounds read low 1.02 | S. cerevisiae deletion strains, locus YOL006C, strain TOP1, active compounds read low 0.992 | S. cerevisiae deletion strains, locus YOL012C, strain htz1 0.885 | S. cerevisiae deletion strains, locus YOL147C, strain pex11, active compounds read low 1.01 | S. cerevisiae deletion strains, locus YOR001W, strain rrp6, active compounds read low 0.98 | S. cerevisiae deletion strains, locus YOR061W, strain CKA2, active compounds read low 1.01 | S. cerevisiae deletion strains, locus YOR069W, strain VPS5, active compounds read low 1.01 | S. cerevisiae deletion strains, locus YOR070C, strain gyp1, active compounds read low 1.01 | S. cerevisiae deletion strains, locus YOR080W, strain dia2, active compounds read low 0.976 | S. cerevisiae deletion strains, locus YOR083W, strain WHI5 (second series), active compounds read low 1 | S. cerevisiae deletion strains, locus YOR083W, strain WHI5, active compounds read low 0.976 | S. cerevisiae deletion strains, locus YOR106W, strain vam3, active compounds read low 0.959 | S. cerevisiae deletion strains, locus YOR136W, strain idh2, active compounds read low 1.02 | S. cerevisiae deletion strains, locus YOR144C, strain elg1, active compounds read low 1.01 | S. cerevisiae deletion strains, locus YOR184W, strain ser1, active compounds read low 1.01 | S. cerevisiae deletion strains, locus YOR231W, strain MKK1, active compounds read low 0.977 | S. cerevisiae deletion strains, locus YOR265W, strain rbl2, active compounds read low 0.978 | S. cerevisiae deletion strains, locus YOR270C, strain vph1, active compounds read low 0.984 | S. cerevisiae deletion strains, locus YOR290C, strain snf2, active compounds read low 0.963 | S. cerevisiae deletion strains, locus YOR316C, strain cot1, active compounds read low 1.02 | S. cerevisiae deletion strains, locus YPL051W, strain arl3, active compounds read low 0.987 | S. cerevisiae deletion strains, locus YPL055C, strain LGE1, active compounds read low 0.988 and 1.06 | S. cerevisiae deletion strains, locus YPL078C, strain atp4, active compounds read low 0.97 | S. cerevisiae deletion strains, locus YPL106C, strain sse1, active compounds read low 1.01 | S. cerevisiae deletion strains, locus YPL240C, strain hsp82, active compounds read low 0.973 | S. cerevisiae deletion strains, locus YPL241C, strain CIN2, active compounds read low 1.01 | S. cerevisiae deletion strains, locus YPL256C, strain CLN2, active compounds read low 0.956 | S. cerevisiae deletion strains, locus YPR119W, strain clb2, active compounds read low 1.01 | S. cerevisiae deletion strains, locus YPR141C, strain kar3, active compounds read low 1.02 | S. cerevisiae deletion strains, locus YPR163C, strain tif3, active compounds read low 1.02 | S. cerevisiae deletion strains, locus YPR167C, strain met16, active compounds read low 1.02 | S. cerevisiae deletion strains, strain wtn01, active compounds read low 1.02 | S. cerevisiae strains, strain wild type, active compounds read low 1.01
